Screening results from PubChem BioAssay.
D1 potentiator: enhances dopamine response at the human D1 receptor. AID 504651. HEK293 TREx D1 cells, calcium flux, dopamine EC20 potentiation. P21728. potentiation, % at 10 µM. 360,000 compounds, 0.036% hits; in the data active means potentiation above about 30%
D3 antag: antagonists of human D3 dopamine receptor; P35462; AID 652054; D3R cells, DiscoveRx beta-arrestin luminescence, antagonist mode; hits give low values; max response, negative = inhibition, %; 360,000 compounds, 2.5% hits; in the data active means max response below about -50%; inconclusive means no clear call, values can overlap the other calls
Target sequence (P35462 whole entry, looked up): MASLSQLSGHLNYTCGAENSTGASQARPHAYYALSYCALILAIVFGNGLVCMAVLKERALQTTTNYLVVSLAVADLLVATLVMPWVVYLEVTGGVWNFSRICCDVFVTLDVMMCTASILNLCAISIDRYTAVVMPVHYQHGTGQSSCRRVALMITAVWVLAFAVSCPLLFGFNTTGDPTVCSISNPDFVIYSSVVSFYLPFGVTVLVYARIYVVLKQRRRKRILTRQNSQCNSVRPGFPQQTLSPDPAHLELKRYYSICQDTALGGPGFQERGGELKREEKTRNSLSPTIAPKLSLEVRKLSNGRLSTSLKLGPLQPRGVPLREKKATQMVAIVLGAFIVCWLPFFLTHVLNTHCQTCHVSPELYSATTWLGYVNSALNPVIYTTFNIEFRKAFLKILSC
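Cells plated overnight at 1500 cells/well, then exposed to library compounds with dopamine controls for 90 minutes at 37 degrees C. DiscoveRx reagent added for 30–60 minutes at room temperature; luminescence read, quantitative HTS format.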
D1 antagonist: human D1 dopamine receptor antagonism; activity change, negative = inhibition, % at 10 µM; AID 504652; 360,000 compounds, 3.2% hits; HEK293 TREx D1 cells, calcium flux, dopamine EC80; hits give low values; P21728; in the data active means activity change below about -30%
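Tetracycline-induced HEK293 T-REx cells with force-coupled D1 receptor were loaded with a no-wash calcium dye. Compound was added after a 10 s baseline and read kinetically for 180 s; EC80 dopamine was then added and calcium flux followed another 180 s.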
DRD3 agonist: agonists of human D3 dopamine receptor; D3R DiscoveRx beta-arrestin cells, luminescence, 90 min; max activation, %; 410,000 compounds, 0.58% hits; AID 652048; in the data active means max activation above about 30%
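Cells at 1500/well, incubated overnight, then treated with pinned compounds (dopamine as control) for 90 min at 37 degrees C. DiscoveRx reagent added for 30 - 60 minutes at room temperature; luminescence read.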
D1 agonist: agonists of human D1 dopamine receptor; activation, % at 2 µM; 360,000 compounds, 1% hits; P21728; HEK293 T-REx D1 cells, calcium flux, agonist mode; in the data active means activation above about 30%
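Inducible HEK293 T-REx D1 cells, force-coupled to calcium signalling, were plated at 4000 cells/well with tetracycline and held overnight at 30 C. After no-wash calcium dye loading, compound-evoked calcium rise over 180 s flagged agonists.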
Hits are given with their value; i = inactive; ? = inconclusive; nt = no result shown; ! = repeats disagree. Compounds with a hit are over-represented: about 6% of the library has one in this group of screens.

SMILES	D1 potentiator	D3 antag	D1 antagonist	DRD3 agonist	D1 agonist
COc1ccc(C(=O)NCCn2cc(SCC(=O)NCCc3ccc(OC)c(OC)c3)c3ccccc32)cc1	i	nt	i	i	i
COc1ccc2[nH]c3c(Cl)ncnc3c2c1	i	i	i	i	i
CCN(CC)S(=O)(=O)c1cccc(NC(=O)COC(=O)/C=C/c2cccs2)c1	i	i	-30.7	i	i
Cc1ccc2c(=O)[nH]c(Cc3ccccc3C(=O)O)nc2c1	i	i	i	40	i
CN(C(=O)Cn1nnc(-c2ccc(S(C)(=O)=O)cc2)n1)c1ccccc1	i	nt	i	i	i
COc1cc(/C=C(\C#N)c2nc3ccc(C)cc3[nH]2)cc([N+](=O)[O-])c1O	i	?	i	i	i
CC1Oc2ccccc2N(CC(=O)NCCN2CCOCC2)C1=O (centres undefined)	i	i	-67	i	i
CCOC(=O)C1(C)CCCN(C(=O)c2ccc3c(c2)CCO3)C1 (centres undefined)	nt	i	nt	i	nt
Cc1cc(Cl)ccc1OCC(=O)OC(C)C(=O)NC(N)=O (centres undefined)	i	i	i	46	i
COc1cccc(CNC(=O)Cn2c(=O)n(CCC(=O)N3CCCCC3)c(=O)c3sccc32)c1	i	i	i	i	i
COc1ccc(NC(=O)C(NS(=O)(=O)c2cccc3nsnc23)C(C)C)cc1 (centres undefined)	i	nt	i	i	i
CCCCNC(=O)COC(=O)c1c2c(nc3ccccc13)CCC2	i	i	i	i	i
O=C(Nc1nc2c(s1)CN(Cc1ccccc1)CC2)c1cccc(S(=O)(=O)N2CCc3ccccc32)c1	i	i	i	i	73
CCC1CCCCN1CCCNC(=O)CCC(=O)N1CCOc2ccccc21 (centres undefined)	i	i	-30.2	i	i
CC(=O)N1c2ccc(S(=O)(=O)N(C)CC(=O)N(Cc3ccccc3)C(C)C)cc2CC1C (centres undefined)	i	nt	i	i	i
Cc1csc(N=Nc2ccc(N(C)C)cc2)[n+]1[O-]	nt	-101.6	nt	i	nt
COc1ccc(Cn2c(SCc3ccc(C)cc3)nc3cc(OC)c(OC)cc3c2=N)cc1Cl	i	i	i	i	i
COc1ccc(NC(=O)c2cc(-c3ccccc3Cl)on2)cc1OC	i	i	i	i	i
CC(CNC(=O)c1ccccc1Cl)NC(=O)c1ccccc1Cl (centres undefined)	nt	i	nt	i	nt
Cc1cccc(C)c1NC(=O)C(NC(=O)c1ccccn1)c1ccccc1[N+](=O)[O-] (centres undefined)	i	i	i	i	i
Cc1cc(Br)cn2c(Cc3cccc(Cl)c3)c(-c3ccco3)nc12	nt	-63	nt	i	nt
COc1ccc(NC(=O)c2cc(-c3cc(F)ccc3OC(C)C)n[nH]2)c(OC)c1	nt	i	nt	i	nt
COc1ccc(-c2nnc(NC(=O)c3ccc(S(=O)(=O)N4COCC4(C)C)cc3)o2)cc1	i	-64.6	i	i	i
Cc1ccccc1C(=O)N(C)[C@H]1C[C@H]2c3[nH]c4ccccc4c3CCN2C[C@H]1[C@H](C)O	nt	i	nt	i	nt
COc1cccc(OC)c1OCCN1CCC(C(=O)NC(c2ccc3c(c2)OCO3)c2ccccn2)CC1 (centres undefined)	nt	-78.1	nt	i	nt
SMILES	D1 potentiator	D3 antag	D1 antagonist	DRD3 agonist	D1 agonist
Cc1ccc(/C=N/NC(=O)Cn2nnc(N)n2)cc1	i	i	-74	i	i
C[C@@H]1CCCCO[C@@H](CN(C)S(=O)(=O)c2ccccc2)[C@@H](C)CN([C@H](C)CO)C(=O)c2cc(N(C)C)ccc2O1	nt	i	nt	i	nt
Clc1ccccc1CSC1=NCCCN1	i	i	i	i	i
CN(C)CCN1C(=O)NC(C)(c2ccc([N+](=O)[O-])cc2)C1=O (centres undefined)	i	i	i	i	i
O=c1ccc2cc3c4c(c2o1)CCCN4CCC3	i	i	i	i	75
Cc1cc(N2CCN(c3ncccn3)CC2)nc2c(C)cccc12	i	i	i	35.9	i
COc1ccc(Cl)cc1-c1cc(C(=O)Nc2ccc(F)cc2)[nH]n1	nt	-69	nt	i	nt
Fc1ccccc1N1CCN(C(c2cccs2)c2nnnn2CCc2ccccc2)CC1 (centres undefined)	i	i	i	i	i
CC1CN(C(=O)c2cc(S(=O)(=O)N3CCCCC3)ccc2Cl)CC(C)O1 (centres undefined)	nt	i	i	i	i
COc1ccc(C(=O)/C=C/C(=O)N(Cc2ccc(F)cc2)C(C(=O)NC2CCCCC2)c2ccncc2)c(O)c1 (centres undefined)	i	i	-31	i	i
COc1ccc(NC(=O)Cn2cc(S(=O)(=O)Cc3ccccc3)c3ccccc32)c(OC)c1	i	i	-32	i	i
COc1ccc(OC)c(CC(=O)N2CCc3cc(OC)c(OC)cc3C2)c1	i	i	i	i	i
N=c1n(CC(=O)c2cccs2)c2ccccc2n1Cc1ccccc1	i	i	i	i	47
c1ccc(CCn2nnnc2C(c2cccs2)N2CCN(Cc3ccc4c(c3)OCO4)CC2)cc1 (centres undefined)	i	-67	i	i	i
COc1ccccc1N1CCN(CC(O)c2ccc3cc[nH]c3c2)CC1 (centres undefined)	i	-82	i	i	i
CCOC(=O)CC(NC(=O)Cn1nnc(-c2ccccc2Cl)n1)c1ccc(OC)cc1 (centres undefined)	i	i	i	i	65!
O=C1O[C@@H]2[C@@H](O)[C@H](O)O[C@@H]2[C@H]1O	nt	nt	nt	i	nt
O=[N+]([O-])c1ccc(N2CCN(C(=S)Nc3cccc(F)c3)CC2)cc1	i	i	-38	i	i
O=C1Cc2cc(NS(=O)(=O)c3cc(F)ccc3F)cc3c2N1CCC3	i	i	-60.0	i	i
CN1/C(=C\C=C2/C(=O)Oc3ccccc3C2=O)C(C)(C)c2ccccc21	i	i	i	i	545
Cc1ccc(C)n1-c1ccc(C(=O)NC2CCN(Cc3ccccc3)CC2)cc1	i	-52.1	i	i	i
CC(=O)N1CCCc2cc(S(=O)(=O)NCc3ccc(C)cc3)ccc21	i	i	-37	i	i
CCN(CC)S(=O)(=O)c1ccc2c(c1)c(=O)c(C(=O)N1CCN(c3cc(C)ccc3C)CC1)cn2C	i	nt	i	i	i
CCN(CCNC(=O)C1CCCN(S(=O)(=O)c2cnc[nH]2)C1)c1ccccc1 (centres undefined)	nt	i	i	i	i
O=S(=O)(c1ccc(Cl)cc1)n1ccc2cccnc21	i	i	-36	i	i
SMILES	D1 potentiator	D3 antag	D1 antagonist	DRD3 agonist	D1 agonist
Cc1cc(C)nc(SCc2ccc(C(=O)N/N=C/C3CCCCC3)cc2)n1	i	i	i	i	i
Oc1ccccc1C1=Nc2ccccc2N=C(c2ccco2)C1	i	i	i	i	i
CC(=O)c1cc(CN2CCN(Cc3ccc(C)cc3)C(CCO)C2)cs1 (centres undefined)	i	-86.3	i	i	i
Cc1ccc2cc3cc(C(=O)N4CCN(c5ccccc5)CC4)oc3nc2c1	i	nt	i	i	i
Nc1ccc(C#Cc2ccc3sc4ccccc4c(=O)c3c2)cc1	nt	i	nt	44	nt
CCOc1ccc(S(=O)(=O)N2CCN(C)CC2)c(C)c1C	i	i	-50	i	i
